Test results published in PubChem BioAssay (Tox21).
Inconclusive results are not listed. Values without a mark were called inactive. The source made the active and inactive calls. Calls follow the shape of the full dose curve.

target: D(2) dopamine receptor (Homo sapiens) (UniProt P14416); test: Dopamine D2 receptor (DRD2) small molecule agonists, cell-based qHTS assay (AID 1963594); details: HEK293-DRD2 cAMP HTRF, agonist mode, 30 min; series mostly up to 92.4 µM; activation: at the top concentration; also: nearly all actives have a fitted effect of over 35% in size
Text: National Center for Advancing Translational Sciences [NCATS]
Division of Preclinical Innovation [DPI]
U.S. Environmental Protection Agency [EPA]
National Institutes of Environmental Health Sciences [NIEHS]
National Toxicology Program [NTP]
U.S. Food and Drug Administration [FDA]
DRD2 is the D2 subtype of the dopamine receptor, which is coupled to Gi subtype of G protein-coupled receptor. This G protein-coupled receptor inhibits adenylyl cyclase activity. The DRD2-HEK293 cell line stably expressing D2 dopamine receptor can be used for screening agonists and antagonists of interactions between D2 and its ligands. The Hek293-DRD2 cAMP assay is based on HTRF technology. It measures changes of cAMP accumulation in response to Gi coupled GPCR activation or inhibition.
Tox21 Assay Protocol Summary:
DRD2-Hek293 cells were dispensed at 600 cells/3uL/well in 1536-well white plates using a Multidrop Dispenser. After the assay plates were incubated at a 37 C/5% CO2 incubator for 24 h, 1 uL of Ro20-1724 at final concentration of 0.1 mM was transferred to the assay plate by a Flying Reagent Dispenser. Following Ro20-1724 addition, 23 nL of compound dissolved in DMSO, positive controls or DMSO only was added to the assay plates via Wako pintool station. The assay plates were incubated at room temperature for 10 min. Next, 1 uL of NKH477 at 200nM was added into the plates. After the assay plates were incubated at room temperature for an additional 30 min, 2.5 ul/well of cAMP-d2 and 2.5 ul/well of anti-cAMP-cryptate were added respectively into the assay plates using a Flying Reagent Dispenser. The plates were incubated at room temperature for 1 h. The fluorescence intensity in the plates was measured at 340 nm excitation and 665 & 620 nm emission by an Envision plate reader.
% is scaled to controls: 0 for no effect and ±100 for the full control effect; potency is read from the fitted curve at half-maximal effect.

Chain of D(2) dopamine receptor (Homo sapiens) (P14416 whole entry, looked up): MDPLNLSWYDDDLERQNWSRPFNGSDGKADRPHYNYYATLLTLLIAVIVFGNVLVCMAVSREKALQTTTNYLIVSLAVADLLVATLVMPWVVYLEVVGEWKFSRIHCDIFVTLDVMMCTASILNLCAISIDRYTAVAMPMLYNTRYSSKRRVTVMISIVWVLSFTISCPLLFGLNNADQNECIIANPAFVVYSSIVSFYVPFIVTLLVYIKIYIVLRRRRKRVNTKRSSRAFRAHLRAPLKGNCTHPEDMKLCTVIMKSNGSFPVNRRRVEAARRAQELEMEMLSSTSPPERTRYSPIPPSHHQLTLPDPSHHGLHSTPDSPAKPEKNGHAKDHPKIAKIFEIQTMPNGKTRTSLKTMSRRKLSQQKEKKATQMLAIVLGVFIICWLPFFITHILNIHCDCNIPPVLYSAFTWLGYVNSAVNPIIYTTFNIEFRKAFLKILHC

Row | SMILES | activation | Potency
1 | C[C@@]12C(=O)OC(=O)[C@]1(C)C1CCC2O1 | 0.73% [at 42.5 µM] | 
2 | CCOC(=O)Oc1ccc(CCNC(=O)[C@H](CCSC)NC(C)=O)cc1OC(=O)OCC |  | 2370 nM (active)
3 | O=C(CCCl)NCCc1ccccc1 | 5.89% [at 42.5 µM] | 
4 | C/C=C/C(=O)CC | -9.38% [at 19 µM] | 
5 | NCCCNCCSP(=O)(O)O | -13.4% [at 8.39 µM] | 
6 | C=CC/C=C/C/C=C/C/C=C/C | -4.18% | 
7 | O=C1OC(=O)C2CCCCC12 (stereo not given) | 0.0764% | 
8 | O=C1c2ccccc2C(=O)C1c1ccc(Br)cc1 | 6% [at 42.5 µM] | 
9 | COc1ccc(C(C)=O)cc1 | 0.767% | 
10 | CC(C)(C)OC(=O)N1C[C@@H](F)C[C@H]1C(=O)O | -0.082% | 
11 | COCCOCC(OC)OC | -4.04% [at 42.5 µM] | 
12 | CCOC(=O)OC(C)OC1=C(C(=O)Nc2ccccn2)N(C)S(=O)(=O)c2ccccc21 (stereo not given) | -2.67% [at 42.5 µM] | 
13 | CCNC(=O)C(C)OC(=O)Nc1ccccc1 (stereo not given) | 7.1% | 
14 | CC(=O)CCc1ccc(O)cc1 | -1.96% | 
15 | CCCCN1C=CN(C)C1 | 0.42% [at 19 µM] | 
16 | NCc1ccco1 | 0.596% | 
17 | COc1ccc2c(c1)c(CC(=O)OCC(=O)O)c(C)n2C(=O)c1ccc(Cl)cc1 | -6.55% [at 42.5 µM] | 
18 | NCC[C@H](O)C(=O)N[C@@H]1C[C@H](N)[C@@H](O[C@H]2O[C@H](CN)[C@@H](O)[C@H](O)[C@H]2O)[C@H](O)[C@H]1O[C@H]1O[C@H](CO)[C@@H](O)[C@H](N)[C@H]1O | -17.8% [at 0.349 µM] | 
19 | O=c1[nH]cccc1O | 0.954% | 
20 | Cc1ccc(C(=O)c2ccccc2)cc1 | -5.95% | 

Row | SMILES | activation | Potency
21 | O=C(O)CCCCCCC(=O)O | 1.28% | 
22 | CC1=NN(c2ccc(C(=O)O)cc2)C(=O)C1 | 1.8% | 
23 | CCN(CC)CCNC(=O)c1cc(S(C)(=O)=O)ccc1OC | -13.8% [at 42.5 µM] | 
24 | CN(C)CCN1CCOCC1 | 0.17% | 
25 | CCCC(=O)O[C@]1(C(=O)CC)CC[C@H]2[C@@H]3CCC4=CC(=O)CC[C@]4(C)[C@H]3[C@@H](O)C[C@@]21C | -14.3% [at 42.5 µM] | 
26 | C=CC(=O)OCC[N+](C)(C)C | -0.145% | 
27 | O=P(O)(O)Oc1ccccc1 | 2.98% | 
28 | CCC(CO)(CO)[N+](=O)[O-] | -0.186% | 
29 | [O-][n+]1cccc(/C(Cl)=N/OC[C@@H](O)CN2CCCCC2)c1 | 20.6% [at 42.5 µM] | 
30 | CC[C@H]1OC(=O)[C@H](C)[C@@H](O[C@H]2C[C@@](C)(OC)[C@@H](O)[C@H](C)O2)[C@H](C)[C@@H](O[C@@H]2O[C@H](C)C[C@H](N(C)C)[C@H]2O)[C@](C)(OC)C[C@@H](C)C(=O)[C@H](C)[C@@H](O)[C@]1(C)O | -0.202% | 
31 | COC(=O)N/N=C/c1c[n+]([O-])c2ccccc2[n+]1[O-] | 26.1% [at 42.5 µM] | 
32 | CN1C(=O)CC(c2ccccc2)C1=O (stereo not given) | 5.65% [at 42.5 µM] | 
33 | O=C(NCCN1CCOCC1)c1ccc(Cl)cc1 | -0.772% [at 42.5 µM] | 
34 | CCOC(=O)Cc1cccc2ccccc12 | -10.5% | 
35 | CCOC(=O)c1ncn2c1CN(C)C(=O)c1cc(F)ccc1-2 | 8.51% [at 42.5 µM] | 
36 | Clc1ccc2c(c1)CCc1cccnc1C2=C1CCNCC1 | 19.8% [at 42.5 µM] | 
37 | O=C1NCN(c2ccccc2)C12CCN(CCCC(c1ccc(F)cc1)c1ccc(F)cc1)CC2 | -22.2% [at 42.5 µM] | 
38 | CN(CCOc1ccc(NS(C)(=O)=O)cc1)CCc1ccc(NS(C)(=O)=O)cc1 | -10.3% [at 42.5 µM] | 
39 | CCCCCCCCCCCC[N+](C)(C)CCCCCCCCCCCC | -7.75% | 
40 | O=C(O)CCC(=O)c1ccc(-c2ccccc2)cc1 | 4.1% [at 42.5 µM] | 
